About 520 (0.25%) of roughly 210,000 compounds were called active. The full list was thinned out, with actives kept by preference. A number with no mark means an inactive call. No stated cut-off is given here; in the data, active means inhibition above about 50%; inactive means the rest.

This assay relates to Plasmodium falciparum apicoplast DNA polymerase (apPOL). Description: Pf-apPOL inhibitors, biochemical, fluorescence (AID 1794808). Conditions: Recombinant Pf-apPOL, molecular beacon fluorescence, 1.5 h; at 10 µM; hits give high values.
`CCOc1ccc(-c2cc3n(n2)CCCN(C(=O)c2ccccn2)C3)cc1`: the inhibition was -2.1%.

Consider `Cc1ccc2c(c1)C(=O)CC(c1cc(Br)cc3c1OCOC3)O2` (stereo unspecified), for which the inhibition was -13.6%.

`Cc1cccc(S(=O)(=O)N2CCSC2c2ccccc2)c1` (stereo unspecified): the inhibition is 95.2% (active).

Regarding `O=C(NCCc1ccccc1)C1CCN(CC2CCCCC2)CC1`, the inhibition is 12.9%.

As to `O=C(NCCCN1CCOCC1)c1cc2c(=O)oc3ccccc3c2s1`, the inhibition is 1.2%.

Regarding `O=[N+]([O-])c1ccc(-c2noc(COc3ccc(Cl)cc3Cl)n2)cc1`, the inhibition is 1.6%.

As to `CN1CCN(C(=O)C2CCC(=O)N2Cc2ccccc2Cl)CC1` (stereo unspecified), the inhibition was -11.4%.

For `O=C(Nc1cc(F)c2nc(N3CCCC3)ccc2c1)c1cccc(F)c1`, the inhibition was 0.1%.

As to `Cc1cc(Cl)ccc1NC(=O)CCc1ccccc1`, the inhibition is 52.8% (active).

As to `Cn1nc(-c2nnc(-c3ccccc3Cl)o2)c2c1CCN(C(=O)CCc1ccccc1)C2`, the inhibition is -2.8%.

As for `COc1cc(OC)c(OC)cc1CN1CCCC1c1cc(C)on1` (stereo unspecified), the inhibition is 3.3%.

As to `COc1ccc2nc(SC)[nH]c2c1`, the inhibition is -6.5%.

As for `COc1ccc(CCNC(=O)C2c3ccccc3C(=O)N2Cc2ccc(C)cc2)cc1OC` (stereo unspecified), the inhibition was -9.1%.

For `O=C(Nc1cccs1)N1CCN(C(=O)C2CCCO2)CC1` (stereo unspecified), the inhibition is 0.6%.

On to `CC(C)CNS(=O)(=O)c1ccc2nc(NC(=O)c3ccco3)sc2c1`, for which the inhibition is 45.1%.

In the case of `COc1cccc(-c2cc3n(n2)CCCN(C(=O)Cc2ccsc2)C3)c1`, the inhibition is -7.6%.

Regarding `O=C(Nc1ccc(Cl)cc1[N+](=O)[O-])c1ccc(Cl)cc1`, the inhibition is -0.2%.

With `O=c1c(O)c(Br)ccc2c(Br)c(O)c(O)c(O)c12`, the inhibition is 99.5% (active).

For `CCc1c(C)c2ccc(OCC(C)C)cc2oc1=O`, the inhibition is -2.3%.

Take `Cc1ccc(-n2cc(C(=O)Nc3ccc4c(c3)OCCO4)c3ccccc3c2=O)cc1C`: the inhibition was -2.6%.

With `COc1ccc(C(O)=C2C(=O)C(=O)N(CCN3CCOCC3)C2c2ccccc2F)cc1OC` (stereo unspecified), the inhibition is -2.5%.

For `O=C(C1CC1)N1CCC(COCc2ccccc2)CC1`, the inhibition was -12.6%.

Turning to `Cc1cccc(NS(=O)(=O)c2c(C)n[nH]c2C)c1C`, the inhibition was -1.5%.

Turning to `O=C(c1ccc(OCC2CCCN(C(=O)c3ccccn3)C2)cc1)N1CCCC1` (stereo unspecified), the inhibition was 3.1%.

Turning to `Cc1ccc(-n2c(O)c(C=Nc3cc(Cl)ccc3O)c(=O)[nH]c2=O)cc1`, the inhibition was -0.1%.

For `COC(=O)c1ccccc1OC1OC(CO)C(O)C(O)C1NC(C)=O` (stereo unspecified), the inhibition is 1.3%.

Regarding `O=C(c1ccccc1)c1ccc(OCCNC(=O)c2ccccc2Br)cc1`, the inhibition is -3.3%.

With `COc1ccc(CCNC(=O)C2CC(=O)N(c3ccc(F)c(Cl)c3)C2)cc1OC` (stereo unspecified), the inhibition is 4.9%.

Consider `O=C(Nc1ccccc1[N+](=O)[O-])c1[nH]ncc1[N+](=O)[O-]`, for which the inhibition was -24.6%.

For the compound `COCC(=O)N1CCCCC1c1nncn1CC1CC1` (stereo unspecified), the inhibition is 3.4%.

Regarding `CCn1cc(C2=CCN(S(=O)(=O)c3cccc(C)c3)CC2)c2cccnc21`, the inhibition was -11%.

Turning to `CC(=O)Nc1ccc(-c2ccc(NC(C)=O)c(Cl)c2)cc1Cl`, the inhibition was 6.6%.

`O=C(Nc1nnc(CSCc2ccccc2)s1)c1ccc(F)cc1`: the inhibition was -1.1%.

Consider `O=C(Nc1ccncc1)c1ccc([N+](=O)[O-])cc1Cl`, for which the inhibition was 0.3%.

Regarding `O=C(Cn1nnc2ccccc21)NCCSCc1ccco1`, the inhibition was 9.1%.

Regarding `O=C(NC1CCCCC1)c1ccccc1NC(=O)C1COc2ccccc2O1` (stereo unspecified), the inhibition was -3.8%.

Consider `O=C(NCC(O)c1ccsc1)c1cccc2ccccc12` (stereo unspecified), for which the inhibition was -3.1%.

In the case of `COc1cccc(/C=c2\sc3nc(=O)c(C)nn3c2=O)c1`, the inhibition is 1.4%.

In the case of `Cc1nc(-c2ccccc2)sc1C(=O)ON=C(N)c1ccc([N+](=O)[O-])o1`, the inhibition was 11.5%.

Take `O=C(COc1ccc(Cl)cc1)N1CCC(N2CCCCCC2)CC1`: the inhibition was -3.8%.

For the compound `CCc1ccc(NC(=O)CCS(=O)(=O)c2ccc(Br)s2)cc1`, the inhibition is -6.3%.

As to `O=C1CC2(CCN(C(=O)C=Cc3ccccc3)CC2)Oc2ccccc21`, the inhibition was -17.9%.

For `CCN(Cc1cc(-c2ccc(C)cc2C)on1)C(=O)c1cccs1`, the inhibition was 3.3%.

Turning to `CCN1CCCC1CNC(=O)c1cn(C)c(=O)c2cc(OC)c(OC)cc12` (stereo unspecified), the inhibition is 4.5%.

As for `Cc1ccc(C)c(OCC(=O)Nc2ccccc2C(N)=O)c1`, the inhibition was 4.8%.

Consider `CCNC(=O)c1nsc2ccc(C)cc12`, for which the inhibition was -1.8%.

As to `COc1ccc(C(C)=C2SC(=S)N(CCC(=O)O)C2=O)cc1`, the inhibition is 3.2%.

Consider `COc1ccc(NC(=O)CCC2CCN(c3cc(NC4CC4)ncn3)CC2)cc1`, for which the inhibition is 0.2%.

For `C=CCNC(=O)CCSc1ccc(Cl)cc1`, the inhibition is 0.6%.

In the case of `COc1ccc(C2=NOC(C(=O)N3CCCc4ccccc43)C2)cc1OC` (stereo unspecified), the inhibition is -3.1%.

`O=C(NC1CC1)c1cccc(OCC2CCCN(C(=O)C3CCCCC3)C2)c1` (stereo unspecified): the inhibition was -3.3%.

Regarding `CCCNc1cc(N2CCC(CCC(=O)NC(C)C)CC2)ncn1`, the inhibition was -1.9%.

For the compound `CC(C)c1nnc(NC(=O)CCCOc2ccc(Cl)cc2)s1`, the inhibition was 4.4%.

Turning to `CCOc1cc(C2C3=C(CCCC3=O)N(CC)C3=C2C(=O)CCC3)cc(Cl)c1O`, the inhibition was 65.7% (active).

For the compound `O=C(NCC1CN(c2ccc3c(c2)OCO3)C(=O)O1)c1ccco1` (stereo unspecified), the inhibition is -9.6%.

Regarding `CCN1C2=C(C(=O)CC(C)(C)C2)C(c2cc(Cl)c(O)c(OC)c2)C2=C1CC(C)(C)CC2=O`, the inhibition is 6.7%.

For the compound `CCC(CC)C(=O)N1CCN(c2ccc([N+](=O)[O-])cc2)CC1`, the inhibition is -4.2%.

On to `COc1ccc(Cl)cc1NC(=O)CN(c1ccccc1)S(=O)(=O)c1ccccc1[N+](=O)[O-]`, for which the inhibition is -6.5%.

In the case of `COc1ccc(-c2c3c(=O)n(C)c(=O)n(C)c3cn2-c2ccc(Br)cc2)cc1`, the inhibition is 73.4% (active).

Regarding `CCCCC(NC(C)=O)C(=O)O` (stereo unspecified), the inhibition was 4.1%.

Consider `Cc1cccc(NC(=O)CC2SC(=Nc3ccccc3)NC2=O)c1` (stereo unspecified), for which the inhibition is 2.1%.

What is called inhibition is the relative decrease from the control value, in per cent.

The values are drawn from PubChem BioAssay AID1794808 (University of Kansas High Throughput Screening Laboratory, 2022).
